Bioassay records (PubChem BioAssay)
LASV entry inh = Lassa virus entry inhibition; Potency, µM (series often up to 37.9 µM), without a hit: at the highest dose activity change, negative = inhibition, usual class: inhibitors; Lassa virus pseudotype entry inhibition, cell reporter; 300,000 tested, 1.2% active; AID 540256; calls by dose curve; tested in HEK293 cells; further: nearly all actives have a fitted effect of over 50% in size
Vaccinia mCherry = vaccinia inhibition (mCherry reporter). Vaccinia virus mCherry reporter infection, fluorescence. Potency, µM (top dose mostly 36.5 µM), without a hit: at the top dose activity change, negative = inhibition, hits mostly inhibitors. 310,000 tested, 0.63% active. AID 720579; calls by dose curve; tested in A549 cells; further: nearly all actives have a fitted effect of over 35% in size
FMDV inh = antivirals against foot and mouth disease virus | FMDV antiviral cell-based qHTS | Potency, µM (titrated, usually from 57.9 µM), inactives show at the top dose activity change, negative = inhibition, hits mostly inhibitors | 410,000 tested, 1.2% active; calls by dose curve; tested in HEK293T cells; further: read-out not given here; nearly all actives have a fitted effect of over 45% in size
MARV entry inh = Marburg virus entry inhibition | Marburg virus pseudotyped entry inhibition, cell reporter | Potency, µM (doses to about 37.8 µM), for inactives: at the top dose activity change, negative = inhibition, hits mostly inhibitors | 300,000 tested, 1.8% active; calls by dose curve; tested in HEK293 cells
Vaccinia Venus = vaccinia inhibition (Venus reporter) | Vaccinia virus Venus reporter expression, fluorescence | Potency, µM (top dose mostly 36.5 µM), inactives show at the top dose activity change, negative = inhibition, actives largely listed as inhibitors | 330,000 tested, 0.46% active | AID 720580; calls by dose curve; tested in A549 cells; further: nearly all actives have a fitted effect of over 30% in size
Starred values were filed as active, the others as inactive; i = inactive; ? = inconclusive; . = no result given; [ ] = another dose, or the depositor's remark. In the library only some 3.2% were active in any assay of this set; here they are far more common. On the % scale 0 is the no-effect control and ±100 the full control effect; potency means the concentration at half of the fitted maximal effect.

SMILES | LASV entry inh | Vaccinia mCherry | FMDV inh | MARV entry inh | Vaccinia Venus
CC(=O)c1c(C)[nH]c(C(=O)Nc2nc(-c3ccc(Cl)cc3)cs2)c1C | ? | -8% | ? | ? | -8%
Cc1ccccc1C(=O)Oc1cccc(Nc2ncnc3ccccc23)c1 | 10µM* | ? | 16µM* | 11µM* | ?
CN(C(=O)CN1C(=O)c2ccc([N+](=O)[O-])cc2C1=O)C1CCCCC1 | 18% | i | -9% | 9% | -2%
CC(=O)OC[C@H]1O[C@H](CCON=C(C)CCN2CCCc3nc(C)c(C)cc32)C=C[C@H]1OC(C)=O | . | . | . | -28%[14.2 µM] | .
C=CCN1C(=O)NC(=O)/C(=C/C=C/c2ccccc2)C1=O | 18% | -13% | ? | 17% | 21%
Cc1ccc(S(=O)(=O)c2nnn3c2nc(NC(C)c2ccccc2)c2sccc23)cc1 (stereo not given) | -6%[46.1 µM] | -26% | -30% | . | -16%
Cc1cccc(NC(=O)COC(=O)c2cc3ccccc3oc2=O)c1 | . | . | -18% | . | .
Cn1ncc(Cl)c1C(=O)N/N=C/c1cc2c(cc1[N+](=O)[O-])OCO2 | 1% | . | 0% | -25% | .
CC(NC(=O)c1ccccc1)C(=O)NNC(=O)c1ccccc1Cl (stereo not given) | . | . | -2% | . | .
Oc1ccccc1-[n+]1c(-c2ccccc2)cc(-c2ccccc2)cc1-c1ccccc1 | . | -6% | 28µM* | . | 2%
COc1ccc(-c2nc(CN3CCN(c4cc(C)nc(C)c4)CC3)c(C)o2)c2ccccc12 | 11µM* | ? | -8% | ? | 11µM*
Cc1cc(C(=O)N/N=C/c2ccc([N+](=O)[O-])cc2)c2ccccc2n1 | . | . | 4% | . | .
CCCCCCCCNC(=O)CC(NS(=O)(=O)c1ccc(NC(C)=O)cc1)C(C)C (stereo not given) | 2.1µM* | -27% | 12% | 8% | -23%
CC(C)(C)c1ccc(C(=O)Nc2cccc3c(=O)[nH][nH]c(=O)c23)cc1 | 7.1µM* | -22% | 4.5µM* | ? | -14%
COc1cc(C(C)=O)ccc1COc1ccc(C(=O)OCC(=O)NC(C)(C)C)cc1OC | ? | i | 20µM* | ? | -20%
CC(=O)Nc1nc(C)c(-c2csc(Nc3cccc([N+](=O)[O-])c3)n2)s1 | ? | 5µM* | -26% | 14µM* | ?
CSc1oc(-c2ccco2)nc1S(=O)(=O)c1ccc(C)cc1 | 11%[46.1 µM] | -25% | 13% | ? | -8%
Cc1ccc(OC[C@H](O)[C@H](C)NC(C)C)c2c1CCC2 | . | -16% | -28% | 16µM* | -27%
C=CCN(c1ccccc1)S(=O)(=O)c1cccc(C(=O)NCc2ccncc2)c1 | -10% | ? | -1% | ? | -17%
COC(=O)c1[nH]c2ccccc2c1NC(=O)CN1CCN(c2cccc(Cl)c2)CC1 | -5% | . | 14µM* | ? | -21%
COc1ccc(S(=O)(=O)N2CCCCC2)cc1NC(=O)C1CC1 | . | . | -13% | . | .
O=C(NC(=O)c1ccccc1)C1=C(N2CCCC2)COC1=O | . | i | 18% | . | -15%
CNC[C@H](CC1CCCCC1)NC[C@H](CO)NCC1(c2ccccc2)CC1 | . | -8% | -14% | . | -16%
O=C1Nc2ccc(Br)cc2/C1=C/C(=O)c1ccccc1 | ? | -15% | ? | ? | -22%
Cn1c(=O)c(-c2cc(F)cc(F)c2)nc2cnc(Oc3cccc(Cl)c3)nc21 | . | . | 2% | . | .
SMILES | LASV entry inh | Vaccinia mCherry | FMDV inh | MARV entry inh | Vaccinia Venus
O=C(Nc1ccc(F)cc1)N1CCN(c2nc3ccccc3s2)CC1 | -17% | . | 28µM* | -26% | ?
COc1cc2c(cc1NC(=O)CSc1nc3ccccc3[nH]1)oc1ccccc12 | ? | ? | -3% | 21µM* | -21%
CN(C)CCC(=O)N1C/C(=C/c2ccccc2)C(=O)/C(=C\c2ccccc2)C1 | ? | 8.9µM* | 8.9µM* | ? | 11µM*
CCN(CC)c1ccc(N=Cc2c(O)n(CCc3ccc(OC)c(OC)c3)c(=O)[nH]c2=O)cc1 | ? | -14% | 6.3µM* | 2.8µM* | -7%
COc1cc(=O)n2c(c1C(=O)N(C)Cc1nonc1C)CCN(C(=O)c1cc(C)ccc1C)CC2 | . | -3% | -9% | . | -1%
CCOc1ccccc1NC(=O)CN(C)S(=O)(=O)c1ccc2nc(C)sc2c1 | 21%[46.1 µM] | -17% | -23% | -14%[46.1 µM] | -14%
O=C(N/N=C/c1ccccc1Cl)c1[nH]c2ccc(Br)cc2c1-c1ccccc1 | ? | ? | -19% | 2.5µM* | i
N#Cc1c(-c2ccccc2)no[n+]1[O-] | . | . | . | 11µM* | .
CCCCC(CC)CN=C(N)NC(N)=NCCCCCCN=C(N)NC(N)=NCC(CC)CCCC (stereo not given) | . | ? | ? | . | 10µM*
Cc1c(C)n(CCCN(C)C)c2ncnc(NC3CCCCC3)c12 | ? | -26% | -7% | 10µM* | ?
CCC1(C2CCN(C(=O)c3csc(C(C)=O)c3)CC2)NC(=O)N(CCc2scnc2C)C1=O (stereo not given) | . | -4% | 6% | . | 3%
CCCCCCCOc1ccc(CC(=O)NO)cc1 | . | -22% | . | . | -19%
CNC(=S)N/N=C/c1ccc(N(C)C)cc1 | 1% | i | 52% | -26% | -13%
CCCCC1(Cc2cccc([N+](=O)[O-])c2)C(=O)N(c2ccccc2)N(c2ccccc2)C1=O | ? | -10% | ? | 16µM* | -30%
COC1=C(Br)C(=O)c2nc(C)ccc2C1=O | . | -6% | 40µM* | . | -24%
CC(=O)c1sc(NCc2ccc(C)cc2)nc1C | ? | -15% | 33% | 10µM* | -26%
Cc1ccc(NS(=O)(=O)c2ccc(NC(=O)c3cccc(NC(=O)C(C)C)c3)cc2)cc1 | ? | . | ? | 13µM* | ?
NS(=O)(=O)c1ccc(NC(=S)Nc2ccn(Cc3cccc4ccccc34)n2)cc1 | 3.5µM* | -26% | ? | 6.3µM* | -30%
Fc1cccc(Cc2c(-c3ccco3)nc3ccc(Cl)cn23)c1 | . | 15% | ? | . | 1%
COc1cc(=O)n2c(c1C(=O)N(C)Cc1nonc1C)CCN(Cc1ccc(F)cc1)CC2 | . | -14% | -9% | . | -8%
O=C(Nc1ccc([N+](=O)[O-])cc1)C(=O)Nc1cccc(C(=O)O)c1 | . | . | 10µM* | . | .
O=C(O)c1cccc(N/N=C/c2sc(N3CCOCC3)nc2-c2ccccc2)c1 | 5% | -9% | 49% | ? | -4%
COc1cc(NC(=O)Cc2ccccc2)ccc1NC(=O)c1ccco1 | 0% | . | 69% | 25% | .
COc1ccc(C(=O)/C=C/c2ccc(N(C)C)cc2)c(OC)c1 | 10µM* | ? | 43% | 7.1µM* | 7%
O=C(O)c1cccc(N/N=C/c2ccc(F)c(F)c2)c1 | 4µM* | i | -33% | ? | -1%
CC(=O)n1c(Cl)c(NC(=O)CCl)c2ccccc21 | ? | 10µM* | 32µM* | ? | ?
Cc1[nH]c2ccccc2c1/C=N/NC(=O)c1cc(-c2cccs2)[nH]n1 | -21% | . | -7% | -36% | .
O=C1c2ccccc2C(=O)N1CCCCc1cn(C[C@H]2CC[C@@H]([C@@H]3CC[C@H](Cn4cc(CCCCN5C(=O)c6ccccc6C5=O)nn4)O3)O2)nn1 | . | -9% | 25µM* | . | -4%
